Test system: VRK2
Details: concentration: 1 μM, replicates: in singlicate; n = 1
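Further: KINOMEscan kinase panel screen.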

First: COC(=O)Nc1nc2cc(Oc3ccc(NC(=O)Nc4cccc(SC)c4)cc3)ccc2[nH]1.Cl [GW697999]
Second: COC(=O)Nc1nc2ccc(Oc3ccc(CC(=O)Nc4cc(C(F)(F)F)ccc4F)cc3)cc2[nH]1 [GW680903]
The “%Inh” value of the first is higher: 26% for the first, 13% for the second.

Compared with `Cc1ccc(O)cc1Nc1ccnc2cc(-c3ccc(CN4CCCCC4)o3)ccc12` [GW557777], `Fc1cc(Cl)ccc1Nc1ccnc2cc(-c3ccc(CN4CCOCC4)o3)ccc12` [GW560109] is higher in “%Inh” value: 0% for the first, 27% for the second.

First: CN(c1ccc2c(c1)nc(NCc1ccccc1)n2C)c1ccnc(Nc2ccc(CS(C)(=O)=O)cc2)n1.Cl [GW811603]
Second: CN1CCN(Cc2ccc(NC(=O)Nc3ccc(N(C)c4ccnc(Nc5ccc(CS(C)(=O)=O)cc5)n4)cc3)cc2)CC1.Cl [GW827654]
The “%Inh” value of the first is higher: 100% for the first, 65% for the second.

Compared with `COc1cccc(C2=C(Nc3cccc(O)c3)C(=O)NC2=O)c1` [SB-390771], `COc1ccc(C2=C(Nc3cccc(O)c3)C(=O)NC2=O)cc1` [SB-390766] is lower in “%Inh” value: 10% for the first, 0% for the second.

First: CC(C)NCC(Cc1ccccc1)NC(=O)c1cc(Br)c(-c2ccnc3[nH]ccc23)s1.Cl.Cl (stereo not drawn) [GSK1383281]
Second: Cl.Cl.NC(CNC(=O)c1cc(Br)c(-c2ccnc3[nH]ccc23)s1)c1ccccc1 (stereo not drawn) [GSK1322949]
The “%Inh” value of the first is lower: 2% for the first, 67% for the second.

First: Cc1ccc(O)cc1Nc1ccnc2ccc(C(C)(C)C)cc12 [GW856805]
Second: Fc1cc(Cl)ccc1Nc1ccnc2cc(-c3ccc(CN4CCSCC4)o3)ccc12 [GW560106]
The “%Inh” value of the first is lower: 20% for the first, 29% for the second.

Going from `NCCC(NC(=O)c1cc(Br)c(-c2ccnc3[nH]ccc23)s1)c1ccccc1.O=C(O)C(F)(F)F.O=C(O)C(F)(F)F` (stereo not drawn) [GSK1307810] to `O=C(Nc1c(F)cccc1F)c1cc(C(=O)c2ccccc2F)c[nH]1` [GSK1326180], the “%Inh” value falls from 23% to 0%.

First: O=C(O)C(F)(F)F.O=c1[nH]ccc2nc(N[C@@H]3CCNC3)nc(Nc3cc(Cl)cc(Cl)c3)c12 [GSK2188764]
Second: CS(=O)(=O)c1cccc(CNc2nc(Nc3ccc4c(c3)CCC(=O)N4)ncc2C(F)(F)F)c1
The “%Inh” value of the first is higher: 94% for the first, 0% for the second.

Going from `Cc1ccc(C)c(NC(=O)Nc2ccc(C)c(-c3ccc(C(=O)Nc4ccncc4)cc3)c2)c1` [GSK1398473] to `Nc1ncc(-c2ccc3nccc(-c4ccncc4)c3c2)cc1S(=O)(=O)N1CCCCC1` [GSK1693850], the “%Inh” value rises from 0% to 2%.

Going from `Cn1cc(-c2ccc3c(c2)CCN3C(=O)Cc2cc(F)cc(F)c2F)c2c(N)ncnc21` [GSK2634140] to `CN(c1ccc(F)c(NC(=O)c2cccc(OC(C)(C)C#N)c2Cl)c1)c1ccc2nc(NC(=O)C3CC3)sc2n1`, the “%Inh” value falls from 27% to 0%.

First: N#Cc1cnc2cc(-c3cnc(CNCCN4CCOCC4)s3)ccc2c1Nc1ccc(Oc2ccccc2)cc1 [GW664114]
Second: Cl.N#CCc1ccc(Nc2nccc(Nc3ccc(Oc4ccccc4)cc3)n2)cc1 [GW639905]
The “%Inh” value of the first is lower: 8% for the first, 24% for the second.

In the case of `CN(C)c1ncnc2nc[nH]c12` [SKF-31736], the “%Inh” value is reported as 38%.

Test system: WEE1
Details: concentration: 1 μM, replicates: in singlicate; n = 1

Compared with `COc1ccc(NC(=O)c2ccoc2)cc1-c1ccc(C(=O)NCC2CC2)cc1` [GW810437], `Cc1ccc(NC(=O)c2ccc(Cl)c(Cl)c2)cc1-c1ccc(C(=O)Nc2ccncc2)cc1` [GSK1398460] is higher in “%Inh” value: 7% for the first, 11% for the second.

`O=C(Nc1n[nH]c2nc(-c3ccccc3O)ccc12)C1CC1` [SB-711880] and `O=C(Nc1n[nH]c2nc(-c3cccc(O)c3)ccc12)C1CC1` [SB-711805] are the same in “%Inh” value: 0% for the first, 0% for the second.

Compared with `CNc1nccc(-c2ccc3c(N)n[nH]c3c2)n1` [GSK2206003], `COc1ccc(C)c(Nc2ccnc(Nc3ccc(-c4cnc[nH]4)cc3)n2)c1.Cl` [GW784041] is lower in “%Inh” value: 9% for the first, 0% for the second.

First: c1ccc(Oc2ccc(Nc3ccnc4cc(-c5ccc(CN6CCCCC6)o5)ccc34)cc2)nc1 [GW567143]
Second: Cc1ccc(O)cc1Nc1ccnc2cc(-c3ccc(CN4CCCCC4)o3)ccc12 [GW557777]
The “%Inh” value of the first is higher: 8% for the first, 5% for the second.

Compared with `CC(C)(C)c1ccc(C(=O)Nc2cn3cc(-n4ccnc4)ccc3n2)cc1`, `Cc1ccc(O)cc1Nc1ccnc2ccc(C(C)(C)C)cc12` [GW856805] is higher in “%Inh” value: 0% for the first, 9% for the second.

Compared with `Cl.Cl.NCC(NC(=O)c1cc(-c2cccnc2)c(-c2ccnc3[nH]ccc23)s1)c1ccccc1` (stereo not drawn) [GSK1323434], `Cl.Cl.NC(CNC(=O)c1cc(Br)c(-c2ccnc3[nH]ccc23)s1)c1ccccc1` (stereo not drawn) [GSK1322949] is higher in “%Inh” value: 8% for the first, 18% for the second.

First: Cc1ccc(Nc2ccnc(Nc3ccc(C)c(F)c3)n2)cc1O.Cl [GW582868]
Second: COc1cccc(NC(=O)NCCNc2ccnc(Nc3ccc(F)cc3)n2)c1 [GSK1379879]
The “%Inh” value of the first is lower: 0% for the first, 31% for the second.

First: Cc1cc(-c2c(-c3ccc(F)cc3)ncn2CCCN2CCOCC2)nc(N)n1 [SB-222517]
Second: Fc1cc(Cl)ccc1Nc1ccnc2cc(-c3ccc(CN4CCOCC4)o3)ccc12 [GW560109]
The “%Inh” value of the first is higher: 47% for the first, 0% for the second.

Compared with `CN(C)CCNS(=O)(=O)c1ccc(-c2ccnc3[nH]ccc23)cc1` [GSK977620], `CC(C)NCC(Cc1ccccc1)NC(=O)c1cc(Br)c(-c2ccnc3[nH]ccc23)s1.Cl.Cl` (stereo not drawn) [GSK1383281] is lower in “%Inh” value: 35% for the first, 6% for the second.

`COc1cccc(CC(=O)N2CCc3cc(-c4cn(C)c5ncnc(N)c45)ccc32)c1` [GSK2608899] and `Cn1cc(-c2ccc3c(c2)CCN3C(=O)Cc2cc(F)cc(F)c2F)c2c(N)ncnc21` [GSK2634140] are the same in “%Inh” value: 0% for the first, 0% for the second.

First: COC(=O)Nc1nc2cc(Oc3ccc(NC(=O)Nc4cccc(SC)c4)cc3)ccc2[nH]1.Cl [GW697999]
Second: COC(=O)Nc1nc2ccc(Oc3ccc(CC(=O)Nc4cc(C(F)(F)F)ccc4F)cc3)cc2[nH]1 [GW680903]
The “%Inh” value of the first is higher: 28% for the first, 1% for the second.

`CN(c1ccc2c(c1)nc(NCc1ccccc1)n2C)c1ccnc(Nc2ccc(CS(C)(=O)=O)cc2)n1.Cl` [GW811603] and `CN1CCN(Cc2ccc(NC(=O)Nc3ccc(N(C)c4ccnc(Nc5ccc(CS(C)(=O)=O)cc5)n4)cc3)cc2)CC1.Cl` [GW827654] are the same in “%Inh” value: 0% for the first, 0% for the second.

Going from `COc1cccc(C2=C(Nc3cccc(O)c3)C(=O)NC2=O)c1` [SB-390771] to `COc1ccc(C2=C(Nc3cccc(O)c3)C(=O)NC2=O)cc1` [SB-390766], the “%Inh” value rises from 20% to 90%.

Compared with `NCCC(NC(=O)c1cc(Br)c(-c2ccnc3[nH]ccc23)s1)c1ccccc1.O=C(O)C(F)(F)F.O=C(O)C(F)(F)F` (stereo not drawn) [GSK1307810], `O=C(Nc1c(F)cccc1F)c1cc(C(=O)c2ccccc2F)c[nH]1` [GSK1326180] is lower in “%Inh” value: 4% for the first, 2% for the second.

`O=C(O)C(F)(F)F.O=c1[nH]ccc2nc(N[C@@H]3CCNC3)nc(Nc3cc(Cl)cc(Cl)c3)c12` [GSK2188764] and `CS(=O)(=O)c1cccc(CNc2nc(Nc3ccc4c(c3)CCC(=O)N4)ncc2C(F)(F)F)c1` are the same in “%Inh” value: 0% for the first, 0% for the second.

Going from `Cc1ccc(C)c(NC(=O)Nc2ccc(C)c(-c3ccc(C(=O)Nc4ccncc4)cc3)c2)c1` [GSK1398473] to `Nc1ncc(-c2ccc3nccc(-c4ccncc4)c3c2)cc1S(=O)(=O)N1CCCCC1` [GSK1693850], the “%Inh” value falls from 12% to 0%.

Going from `N#Cc1cnc2cc(-c3cnc(CNCCN4CCOCC4)s3)ccc2c1Nc1ccc(Oc2ccccc2)cc1` [GW664114] to `Cl.N#CCc1ccc(Nc2nccc(Nc3ccc(Oc4ccccc4)cc3)n2)cc1` [GW639905], the “%Inh” value falls from 7% to 0%.

`CN(c1ccc(F)c(NC(=O)c2cccc(OC(C)(C)C#N)c2Cl)c1)c1ccc2nc(NC(=O)C3CC3)sc2n1` and `Fc1cc(Cl)ccc1Nc1ccnc2cc(-c3ccc(CN4CCSCC4)o3)ccc12` [GW560106] are the same in “%Inh” value: 0% for the first, 0% for the second.

`CN(C)c1ncnc2nc[nH]c12` [SKF-31736] was tested, and the “%Inh” value was 0%.

— publication PMC5540273 (PLoS ONE, 2017)
